# Results reported in PMC7862700, “An all-to-all approach to the identification of sequence-specific readers for epigenetic DNA modifications on cytosine”.
# How the values were obtained:
# Assay in all cases: DAPPL (digital affinity profiling via proximity ligation, sequencing); 10 mM Tris-HCl pH 7.5, 50 mM NaCl, 1 mM DTT, 4% glycerol, room temperature, 30 min; GST-TFs on glutathione beads, 16-mer random dsDNA library, 0.1% formaldehyde crosslink after washing; high values mean tight binding
# FLI1 = target: T1, FLI1 (Homo sapiens, UniProt Q01543 1-452); conditions: protein: recombinant; tags: N-terminal GST; dsDNA, one strand shown
# T1 sequence: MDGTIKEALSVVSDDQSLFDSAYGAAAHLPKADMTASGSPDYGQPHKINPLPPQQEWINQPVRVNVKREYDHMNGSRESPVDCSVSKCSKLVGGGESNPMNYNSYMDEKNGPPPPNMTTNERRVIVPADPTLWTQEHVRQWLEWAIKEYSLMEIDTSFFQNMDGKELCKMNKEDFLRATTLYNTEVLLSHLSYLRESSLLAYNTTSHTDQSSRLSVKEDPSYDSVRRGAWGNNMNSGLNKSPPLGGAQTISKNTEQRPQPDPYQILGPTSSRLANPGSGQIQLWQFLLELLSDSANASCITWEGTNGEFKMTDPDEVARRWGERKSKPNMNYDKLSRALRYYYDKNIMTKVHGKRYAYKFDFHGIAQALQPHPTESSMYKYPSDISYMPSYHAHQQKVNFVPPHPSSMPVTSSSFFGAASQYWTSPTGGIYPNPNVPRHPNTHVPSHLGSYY
# Outline: (§1)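 Pools of DNA-barcoded human transcription factors, expressed in yeast as GST fusions on glutathione beads and combined with a tag-only sample, were incubated with 200 nmole of a 16-mer random double-stranded DNA library. Incubation took 30 min at room temperature in Tris/NaCl/DTT/glycerol buffer and was followed by washing, 0.1% formaldehyde crosslinking, proximity ligation (BsaI/T4 ligase, 1 h, 37 °C), PCR amplification and sequencing on an Illumina NextSeq500. Binding signal is the ratio of a hexamer's read frequency for a factor to its frequency for the tag-only sample.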
# ELK1 = target: T2, ELK1 (Homo sapiens, UniProt P19419 1-428); conditions: protein: recombinant; tags: N-terminal GST; dsDNA, one strand shown
# T2 sequence: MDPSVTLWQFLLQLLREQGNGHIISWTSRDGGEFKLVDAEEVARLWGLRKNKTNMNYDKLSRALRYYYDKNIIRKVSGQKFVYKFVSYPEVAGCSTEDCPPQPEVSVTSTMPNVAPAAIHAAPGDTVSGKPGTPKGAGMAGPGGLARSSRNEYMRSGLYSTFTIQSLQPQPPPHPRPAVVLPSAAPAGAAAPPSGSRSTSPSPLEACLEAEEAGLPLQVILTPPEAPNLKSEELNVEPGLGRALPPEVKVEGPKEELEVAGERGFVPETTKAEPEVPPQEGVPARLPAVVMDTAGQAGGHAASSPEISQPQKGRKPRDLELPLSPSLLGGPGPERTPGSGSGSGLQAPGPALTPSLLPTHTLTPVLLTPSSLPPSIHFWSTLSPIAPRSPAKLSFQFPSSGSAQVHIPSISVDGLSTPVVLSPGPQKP
# Outline: as §1
# GABPA = target: T3, GABPA (Homo sapiens, UniProt Q06546 1-454); conditions: protein: recombinant; tags: N-terminal GST; dsDNA, one strand shown
# T3 sequence: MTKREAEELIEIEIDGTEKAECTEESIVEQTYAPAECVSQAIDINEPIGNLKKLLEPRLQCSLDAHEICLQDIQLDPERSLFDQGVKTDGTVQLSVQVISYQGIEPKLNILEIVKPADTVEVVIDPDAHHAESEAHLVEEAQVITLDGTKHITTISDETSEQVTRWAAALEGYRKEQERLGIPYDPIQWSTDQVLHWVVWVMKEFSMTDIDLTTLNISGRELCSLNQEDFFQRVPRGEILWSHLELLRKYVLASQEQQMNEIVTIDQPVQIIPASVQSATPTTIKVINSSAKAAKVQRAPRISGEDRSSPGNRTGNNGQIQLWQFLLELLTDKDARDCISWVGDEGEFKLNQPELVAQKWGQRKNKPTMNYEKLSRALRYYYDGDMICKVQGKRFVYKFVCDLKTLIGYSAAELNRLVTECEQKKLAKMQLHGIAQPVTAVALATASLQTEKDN
# Outline: as §1
# ERG = target: T4, ERG (Homo sapiens, UniProt P11308 1-479); conditions: protein: recombinant; tags: N-terminal GST; dsDNA, one strand shown
# T4 sequence: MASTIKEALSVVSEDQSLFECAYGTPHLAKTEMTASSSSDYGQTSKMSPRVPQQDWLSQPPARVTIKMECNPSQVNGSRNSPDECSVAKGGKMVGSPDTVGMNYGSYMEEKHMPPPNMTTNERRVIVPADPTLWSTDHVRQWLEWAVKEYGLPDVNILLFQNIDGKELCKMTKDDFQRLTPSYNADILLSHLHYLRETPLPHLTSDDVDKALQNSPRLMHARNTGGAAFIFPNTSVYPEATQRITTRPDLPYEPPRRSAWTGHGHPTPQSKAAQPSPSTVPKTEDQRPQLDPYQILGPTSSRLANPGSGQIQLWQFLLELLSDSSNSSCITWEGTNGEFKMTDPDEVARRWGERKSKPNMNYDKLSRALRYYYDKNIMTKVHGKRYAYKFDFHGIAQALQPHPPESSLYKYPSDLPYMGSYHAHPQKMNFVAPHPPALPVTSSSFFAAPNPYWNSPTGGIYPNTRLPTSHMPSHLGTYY
# Outline: as §1
# ELF1 = ELF1 (Homo sapiens, UniProt P32519 1-619); conditions: protein: recombinant; tags: N-terminal GST; dsDNA, one strand shown
# Outline: as §1
# EHF = target: T5, EHF (Homo sapiens, UniProt Q9NZC4 1-300); conditions: protein: recombinant; tags: N-terminal GST; dsDNA, one strand shown
# T5 sequence: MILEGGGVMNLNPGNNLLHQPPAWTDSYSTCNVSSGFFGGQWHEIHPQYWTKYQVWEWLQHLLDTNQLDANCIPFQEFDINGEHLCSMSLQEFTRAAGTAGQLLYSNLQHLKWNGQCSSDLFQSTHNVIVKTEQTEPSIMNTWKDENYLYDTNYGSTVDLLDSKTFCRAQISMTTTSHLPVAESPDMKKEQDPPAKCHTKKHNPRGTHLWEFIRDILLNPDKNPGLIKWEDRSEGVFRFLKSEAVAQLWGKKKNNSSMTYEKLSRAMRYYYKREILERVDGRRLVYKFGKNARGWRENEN
# Outline: as §1
# SPI1 = SPI1 (Homo sapiens, UniProt P17947 1-270); conditions: protein: recombinant; tags: N-terminal GST; dsDNA, one strand shown
# Outline: as §1
# SPIB = SPIB (Homo sapiens, UniProt Q01892 1-262); conditions: protein: recombinant; tags: N-terminal GST; dsDNA, one strand shown
# Outline: as §1
# ELK3 = target: T6, ELK3 (Homo sapiens, UniProt P41970 1-407); conditions: protein: recombinant; tags: N-terminal GST; dsDNA, one strand shown
# T6 sequence: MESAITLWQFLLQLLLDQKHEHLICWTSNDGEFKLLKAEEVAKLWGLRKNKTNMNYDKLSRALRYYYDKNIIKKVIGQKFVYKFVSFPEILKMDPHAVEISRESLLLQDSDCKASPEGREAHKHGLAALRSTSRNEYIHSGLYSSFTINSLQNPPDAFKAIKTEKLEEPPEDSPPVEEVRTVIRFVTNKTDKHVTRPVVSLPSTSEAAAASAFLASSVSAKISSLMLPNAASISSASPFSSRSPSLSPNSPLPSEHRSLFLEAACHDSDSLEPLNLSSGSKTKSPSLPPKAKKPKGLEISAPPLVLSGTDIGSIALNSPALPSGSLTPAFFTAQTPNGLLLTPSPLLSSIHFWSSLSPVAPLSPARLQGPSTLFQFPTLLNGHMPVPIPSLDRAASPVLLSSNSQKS
# Outline: as §1
# FEV = target: T7, FEV (Homo sapiens, UniProt Q99581 1-238); conditions: protein: recombinant; tags: N-terminal GST; dsDNA, one strand shown
# T7 sequence: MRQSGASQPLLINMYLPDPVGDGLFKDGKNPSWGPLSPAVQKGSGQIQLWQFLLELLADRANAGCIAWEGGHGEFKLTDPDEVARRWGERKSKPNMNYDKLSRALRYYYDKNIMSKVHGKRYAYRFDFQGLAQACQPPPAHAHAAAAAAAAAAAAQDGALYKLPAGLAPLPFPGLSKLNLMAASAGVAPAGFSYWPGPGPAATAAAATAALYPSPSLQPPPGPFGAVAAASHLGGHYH
# Outline: as §1
# ETV5 = ETV5 (Homo sapiens, UniProt P41161 1-510); conditions: protein: recombinant; tags: N-terminal GST; dsDNA, one strand shown
# Outline: as §1
# HSF1 = HSF1 (Homo sapiens, UniProt Q00613 1-529); conditions: protein: recombinant; tags: N-terminal GST; chain copies: 3; dsDNA, one strand shown
# Outline: as §1
# SPIC = target: T8, SPIC (Homo sapiens, UniProt Q8N5J4 1-248); conditions: protein: recombinant; tags: N-terminal GST; dsDNA, one strand shown
# T8 sequence: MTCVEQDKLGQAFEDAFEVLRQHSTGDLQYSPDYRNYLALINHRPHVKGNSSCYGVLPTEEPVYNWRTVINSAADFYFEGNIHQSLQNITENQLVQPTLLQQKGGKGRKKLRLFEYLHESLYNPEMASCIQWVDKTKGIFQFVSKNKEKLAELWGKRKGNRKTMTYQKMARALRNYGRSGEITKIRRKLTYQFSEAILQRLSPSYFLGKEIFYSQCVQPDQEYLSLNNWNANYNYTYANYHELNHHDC
# Outline: as §1
# ELF4 = ELF4 (Homo sapiens, UniProt Q99607 1-663); conditions: protein: recombinant; tags: N-terminal GST; dsDNA, one strand shown
# Outline: as §1
# ELK4 = target: T9, ELK4 (Homo sapiens, UniProt P28324-2 1-405); conditions: protein: recombinant; tags: N-terminal GST; dsDNA, one strand shown
# T9 sequence: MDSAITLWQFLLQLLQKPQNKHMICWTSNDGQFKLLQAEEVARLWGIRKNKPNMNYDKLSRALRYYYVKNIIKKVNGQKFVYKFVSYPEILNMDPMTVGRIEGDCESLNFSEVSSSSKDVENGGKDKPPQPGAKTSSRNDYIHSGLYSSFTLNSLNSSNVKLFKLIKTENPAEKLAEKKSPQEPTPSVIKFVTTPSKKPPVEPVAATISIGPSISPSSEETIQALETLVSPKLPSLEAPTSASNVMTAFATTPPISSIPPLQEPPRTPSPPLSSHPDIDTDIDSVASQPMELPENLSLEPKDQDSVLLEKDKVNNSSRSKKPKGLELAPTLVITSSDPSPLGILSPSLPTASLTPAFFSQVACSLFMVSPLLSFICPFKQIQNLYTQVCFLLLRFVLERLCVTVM
# Outline: as §1
# ETV2 = target: T10, ETV2 (Homo sapiens, UniProt O00321 1-342); conditions: protein: recombinant; tags: N-terminal GST; dsDNA, one strand shown
# T10 sequence: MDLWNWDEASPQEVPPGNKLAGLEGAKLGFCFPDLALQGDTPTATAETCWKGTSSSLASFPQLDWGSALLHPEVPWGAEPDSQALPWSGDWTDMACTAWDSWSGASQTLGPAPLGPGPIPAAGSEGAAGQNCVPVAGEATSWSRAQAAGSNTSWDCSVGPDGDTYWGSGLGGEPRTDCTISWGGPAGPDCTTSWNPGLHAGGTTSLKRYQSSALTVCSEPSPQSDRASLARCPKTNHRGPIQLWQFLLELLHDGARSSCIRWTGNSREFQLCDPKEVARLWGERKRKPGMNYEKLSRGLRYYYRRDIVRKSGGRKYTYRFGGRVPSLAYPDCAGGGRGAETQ
# Outline: as §1
# ELF3 = target: T11, ELF3 (Homo sapiens, UniProt P78545 1-371); conditions: protein: recombinant; tags: N-terminal GST; dsDNA, one strand shown
# T11 sequence: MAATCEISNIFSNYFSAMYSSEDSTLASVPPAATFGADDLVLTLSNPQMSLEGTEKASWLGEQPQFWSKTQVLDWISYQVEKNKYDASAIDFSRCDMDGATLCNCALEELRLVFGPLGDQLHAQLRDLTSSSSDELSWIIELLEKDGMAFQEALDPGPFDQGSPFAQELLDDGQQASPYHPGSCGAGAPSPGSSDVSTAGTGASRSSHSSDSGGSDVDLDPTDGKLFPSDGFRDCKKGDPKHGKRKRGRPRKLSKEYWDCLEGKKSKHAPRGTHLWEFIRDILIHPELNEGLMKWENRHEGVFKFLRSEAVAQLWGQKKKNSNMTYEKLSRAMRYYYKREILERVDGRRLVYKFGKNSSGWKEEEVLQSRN
# Outline: as §1
# CRX = CRX (Homo sapiens, UniProt O43186 1-299); conditions: protein: recombinant; tags: N-terminal GST; dsDNA, one strand shown
# Outline: as §1
# ETV1 = ETV1 (Homo sapiens, UniProt P50549 1-477); conditions: protein: recombinant; tags: N-terminal GST; dsDNA, one strand shown
# Outline: as §1
# Chain of HSF1 (Q00613 whole entry): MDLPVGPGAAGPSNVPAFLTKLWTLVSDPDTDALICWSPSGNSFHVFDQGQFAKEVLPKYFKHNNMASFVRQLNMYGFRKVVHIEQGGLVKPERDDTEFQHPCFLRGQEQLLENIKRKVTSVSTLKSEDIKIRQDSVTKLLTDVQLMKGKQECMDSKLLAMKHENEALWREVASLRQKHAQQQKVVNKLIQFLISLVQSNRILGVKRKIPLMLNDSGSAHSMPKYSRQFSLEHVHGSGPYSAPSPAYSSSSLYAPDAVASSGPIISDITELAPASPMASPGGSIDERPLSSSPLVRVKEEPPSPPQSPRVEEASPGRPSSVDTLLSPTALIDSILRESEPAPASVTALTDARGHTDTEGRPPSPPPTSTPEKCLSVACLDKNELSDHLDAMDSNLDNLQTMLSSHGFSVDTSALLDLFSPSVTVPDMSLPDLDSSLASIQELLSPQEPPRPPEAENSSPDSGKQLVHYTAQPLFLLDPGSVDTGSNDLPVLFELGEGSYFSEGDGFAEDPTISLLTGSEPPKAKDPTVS
# Chain of SPIB (Q01892 whole entry): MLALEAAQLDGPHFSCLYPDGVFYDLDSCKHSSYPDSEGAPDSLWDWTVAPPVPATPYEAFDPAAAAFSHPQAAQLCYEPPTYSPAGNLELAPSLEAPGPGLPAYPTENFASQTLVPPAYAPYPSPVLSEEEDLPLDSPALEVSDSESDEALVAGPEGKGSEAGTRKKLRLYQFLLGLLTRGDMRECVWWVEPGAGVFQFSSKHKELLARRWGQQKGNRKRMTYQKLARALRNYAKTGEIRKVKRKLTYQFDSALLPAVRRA
# Chain of CRX (O43186 whole entry): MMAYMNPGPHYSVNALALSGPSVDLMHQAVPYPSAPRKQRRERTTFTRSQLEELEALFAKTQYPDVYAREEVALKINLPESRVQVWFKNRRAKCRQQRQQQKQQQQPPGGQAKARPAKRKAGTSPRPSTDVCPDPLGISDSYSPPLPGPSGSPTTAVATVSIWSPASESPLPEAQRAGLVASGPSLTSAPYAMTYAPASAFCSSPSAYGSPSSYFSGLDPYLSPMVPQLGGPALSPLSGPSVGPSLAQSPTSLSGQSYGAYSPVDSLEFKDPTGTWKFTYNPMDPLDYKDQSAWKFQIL
# Chain of ETV1 (P50549 whole entry): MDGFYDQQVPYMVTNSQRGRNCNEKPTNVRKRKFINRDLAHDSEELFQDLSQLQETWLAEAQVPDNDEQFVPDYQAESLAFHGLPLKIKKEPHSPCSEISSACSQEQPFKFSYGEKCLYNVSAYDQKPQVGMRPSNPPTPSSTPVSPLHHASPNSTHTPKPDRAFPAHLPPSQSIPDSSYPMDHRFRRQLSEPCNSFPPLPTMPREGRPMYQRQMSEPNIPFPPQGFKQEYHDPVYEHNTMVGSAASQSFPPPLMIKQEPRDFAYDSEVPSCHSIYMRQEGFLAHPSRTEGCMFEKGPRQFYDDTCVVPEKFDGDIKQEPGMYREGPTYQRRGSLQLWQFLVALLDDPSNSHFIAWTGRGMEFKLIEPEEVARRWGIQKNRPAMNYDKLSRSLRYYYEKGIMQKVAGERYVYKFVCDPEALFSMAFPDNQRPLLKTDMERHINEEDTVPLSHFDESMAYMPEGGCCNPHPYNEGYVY
# Chain of ETV5 (P41161 whole entry): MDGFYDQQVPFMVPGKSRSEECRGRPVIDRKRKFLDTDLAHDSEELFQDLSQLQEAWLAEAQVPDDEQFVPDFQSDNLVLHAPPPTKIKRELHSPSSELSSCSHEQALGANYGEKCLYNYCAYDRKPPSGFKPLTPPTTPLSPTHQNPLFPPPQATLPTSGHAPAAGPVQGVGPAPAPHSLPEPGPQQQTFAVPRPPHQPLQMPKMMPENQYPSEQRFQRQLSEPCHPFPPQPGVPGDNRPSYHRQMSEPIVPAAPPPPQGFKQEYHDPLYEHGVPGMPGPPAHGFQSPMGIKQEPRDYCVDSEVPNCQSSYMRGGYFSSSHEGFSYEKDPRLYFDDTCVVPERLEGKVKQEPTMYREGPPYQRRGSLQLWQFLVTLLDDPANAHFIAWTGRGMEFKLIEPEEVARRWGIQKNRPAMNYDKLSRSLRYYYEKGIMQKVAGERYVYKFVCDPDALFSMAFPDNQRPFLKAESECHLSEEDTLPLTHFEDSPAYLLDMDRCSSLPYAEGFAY
# Chain of ELF1 (P32519 whole entry): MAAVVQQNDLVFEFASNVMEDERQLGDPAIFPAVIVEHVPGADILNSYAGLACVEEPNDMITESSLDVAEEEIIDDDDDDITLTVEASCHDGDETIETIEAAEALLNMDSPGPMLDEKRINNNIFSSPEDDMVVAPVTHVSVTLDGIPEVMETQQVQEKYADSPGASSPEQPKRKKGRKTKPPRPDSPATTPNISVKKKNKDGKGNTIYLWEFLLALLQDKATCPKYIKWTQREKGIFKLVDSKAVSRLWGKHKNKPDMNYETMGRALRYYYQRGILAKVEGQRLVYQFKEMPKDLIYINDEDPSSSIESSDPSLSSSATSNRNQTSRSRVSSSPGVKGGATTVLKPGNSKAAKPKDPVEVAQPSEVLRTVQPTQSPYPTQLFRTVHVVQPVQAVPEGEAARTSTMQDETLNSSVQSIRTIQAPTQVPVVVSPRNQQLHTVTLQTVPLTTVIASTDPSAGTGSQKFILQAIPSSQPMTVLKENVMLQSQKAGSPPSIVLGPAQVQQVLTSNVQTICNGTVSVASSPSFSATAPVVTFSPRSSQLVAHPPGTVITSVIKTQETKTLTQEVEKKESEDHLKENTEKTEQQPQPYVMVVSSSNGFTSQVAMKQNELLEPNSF
# Chain of ELF4 (Q99607 whole entry): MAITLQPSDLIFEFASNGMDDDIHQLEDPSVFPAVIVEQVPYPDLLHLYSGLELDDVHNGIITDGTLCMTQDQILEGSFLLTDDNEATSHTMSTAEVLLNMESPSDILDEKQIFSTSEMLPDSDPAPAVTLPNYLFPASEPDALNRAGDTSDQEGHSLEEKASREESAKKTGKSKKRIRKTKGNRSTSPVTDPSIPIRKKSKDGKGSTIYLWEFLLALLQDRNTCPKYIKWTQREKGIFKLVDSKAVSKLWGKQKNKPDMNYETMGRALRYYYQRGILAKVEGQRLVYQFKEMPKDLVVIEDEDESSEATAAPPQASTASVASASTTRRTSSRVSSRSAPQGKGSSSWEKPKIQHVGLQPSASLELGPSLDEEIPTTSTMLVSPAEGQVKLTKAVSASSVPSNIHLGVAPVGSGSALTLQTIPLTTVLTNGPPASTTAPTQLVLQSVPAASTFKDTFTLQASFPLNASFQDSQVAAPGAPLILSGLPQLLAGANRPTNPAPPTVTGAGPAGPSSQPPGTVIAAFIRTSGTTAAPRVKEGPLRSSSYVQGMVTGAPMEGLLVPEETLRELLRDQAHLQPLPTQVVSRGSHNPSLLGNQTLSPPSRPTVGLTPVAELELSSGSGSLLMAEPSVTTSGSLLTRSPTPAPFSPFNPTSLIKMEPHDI
sequence,measurement,setting,value
TTGTCT,binding signal,FLI1,"1.29 fold enrichment (6-mer frequency, TF over GST control)"
same,binding signal,ELK1,"1.23 fold enrichment (6-mer frequency, TF over GST control)"
same,binding signal,GABPA,"1.33 fold enrichment (6-mer frequency, TF over GST control)"
same,binding signal,ERG,"1.15 fold enrichment (6-mer frequency, TF over GST control)"
same,binding signal,ELF1,"1.27 fold enrichment (6-mer frequency, TF over GST control)"
same,binding signal,EHF,"1.18 fold enrichment (6-mer frequency, TF over GST control)"
same,binding signal,SPI1,"1.19 fold enrichment (6-mer frequency, TF over GST control)"
same,binding signal,SPIB,"1.15 fold enrichment (6-mer frequency, TF over GST control)"
same,binding signal,ELK3,"1.31 fold enrichment (6-mer frequency, TF over GST control)"
same,binding signal,FEV,"1.24 fold enrichment (6-mer frequency, TF over GST control)"
same,binding signal,ETV5,"1.29 fold enrichment (6-mer frequency, TF over GST control)"
same,binding signal,HSF1,"1.14 fold enrichment (6-mer frequency, TF over GST control)"
same,binding signal,SPIC,"1.3 fold enrichment (6-mer frequency, TF over GST control)"
same,binding signal,ELF4,"1.18 fold enrichment (6-mer frequency, TF over GST control)"
same,binding signal,ELK4,"1.22 fold enrichment (6-mer frequency, TF over GST control)"
same,binding signal,ETV2,"1.27 fold enrichment (6-mer frequency, TF over GST control)"
same,binding signal,ELF3,"1.34 fold enrichment (6-mer frequency, TF over GST control)"
same,binding signal,CRX,"1.15 fold enrichment (6-mer frequency, TF over GST control)"
same,binding signal,ETV1,"1.2 fold enrichment (6-mer frequency, TF over GST control)"
